Bioassay records (PubChem)
Most compounds without a hit are left out; they make up all but 2.1% or so of the library.
HIF-2a inh: HIF-2a reporter inhibitors, primary screen, luminescence, 786-0 RCC cells; 786-0 RCC cells HIF-2a reporter, luciferase luminescence, overnight; inhibition, % at 18.8 µM; 360,000 compounds, 0.72% hits;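 active means inhibition of the luminescence signal of 40% or more relative to plate controls, in a single-dose primary screen at 18.75 µM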
KKLEB cytotox: cytotoxicity in KKLEB CF airway cells, primary screen, cytotoxicity control for CF NF-kB inhibitor project, cell-based, uHTS, fluorescence assay plates; KKLEB CF airway cells viability, ATPlite luminescence, overnight; hits give low values; cells stimulated with P. aeruginosa culture filtrate; activity change (cytotoxicity), % at 5 µM; 360,000 compounds, 0.36% hits; AID 602141, 2011;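 active means corrected activity change at or below -50% at 5 µM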
EWS-Fli inh: EWS/Fli-driven NR0B1 reporter inhibitors, primary screen, A673 cells, NR0B1 luciferase, luminescence, MLPCN library. viability-normalised. inhibition, % at 12.6 µM. 350,000 compounds, 0.67% hits;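 active means mean inhibition of at least 50% after viability correction, with every replicate also passing that limit; inconclusive means mean reaches 50% but only one of two replicates passes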;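 further: firefly luciferase signal divided by Alamar Blue viability fluorescence both relative to DMSO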
CF NFkB inh: inhibitors of PAF-induced NF-kB signaling, primary screen, cell-based, GFP fluorescence, uHTS; KKLEB NF-kB-GFP reporter, GFP fluorescence overnight; inhibition, % at 5 µM; 360,000 compounds, 0.86% hits; AID 588850, 2011;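 active means at least 50% inhibition at 5 µM, scaled per plate between neutral and stimulator controls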;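 further: PAF is a Pseudomonas aeruginosa culture filtrate used as stimulus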
PAX8 reporter: inhibitors of PAX8-driven TPO luciferase reporter, primary screen, RMG-I cells, single concentration | SteadyGlo, 24 h | inhibition, % at 12.6 µM | 360,000 compounds, 1.2% hits | AID 652154, 2013;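 active means mean replicate inhibition at least 60% with every replicate also reaching 60%; inconclusive means only one of the two criteria is met; inactive means mean below 60% and not all replicates reaching 60%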;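 further: luciferase light reporting Pax8 driven TPO promoter activity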
Each line names hits and unclear results; the compound was inactive in the other large screens; ! = not confirmed by another sample.

C[C@@H]1CN([C@H](C)CO)S(=O)(=O)c2ccc(C#CC3CCCC3)cc2O[C@H]1CN(C)Cc1cccnc1	PAX8 reporter 87 (no result: HIF-2a inh, KKLEB cytotox, CF NFkB inh)
C/C=C(\C)C(=O)OC1CC(C)(C)C[C@H]2C3=CC[C@@H]4[C@@]5(C)CCC(O[C@@H]6O[C@@H](C(=O)O)[C@@H](O)C(O[C@@H]7OC[C@H](O)[C@@H](O)[C@@H]7O[C@@H]7OC(CO)C(O)[C@@H](O)[C@@H]7O)C6O[C@@H]6OC(CO)C(O)C(O)C6O)[C@@](C)(CO)[C@@H]5CC[C@]4(C)[C@]3(C)CC(O)[C@@]12CO (stereo partly specified)	PAX8 reporter 75
C/C=C/c1ccc([C@@H]2[C@H](CO)N(CCC(F)(F)F)C23CN(C(=O)CN(C)C)C3)cc1	none (no result: HIF-2a inh, KKLEB cytotox, CF NFkB inh)
CCCNC(=O)N1C[C@H]2[C@@H](c3ccccc31)[C@@H](CO)N2Cc1cc(F)ccc1F	none (no result: HIF-2a inh, KKLEB cytotox, CF NFkB inh)
Cc1ccc(S(=O)(=O)N(C)C[C@H]2OCCCC[C@H](C)Oc3ccc(NS(=O)(=O)c4ccc(F)cc4)cc3C(=O)N([C@@H](C)CO)C[C@@H]2C)cc1	PAX8 reporter 72 (no result: HIF-2a inh, KKLEB cytotox, CF NFkB inh)
C=CCN1C(=O)[C@@]2(O[C@@H](CCO)[C@H]([Si](C)(C)c3ccc(OC)cc3)[C@H]2C)c2ccccc21	PAX8 reporter 66 (no result: HIF-2a inh, KKLEB cytotox, CF NFkB inh)
CCNC(=O)C[C@@H]1C=C[C@@H](NC(=O)C2CCC2)[C@@H](CO)O1	none (no result: HIF-2a inh, KKLEB cytotox, CF NFkB inh, PAX8 reporter)
COc1ccc2[nH]c(=O)c(CN(Cc3cccs3)S(=O)(=O)c3c(C)ccc4nsnc34)cc2c1	CF NFkB inh 97 (no result: EWS-Fli inh)
CCCCCCCCNC(=O)c1cnccn1	PAX8 reporter 98
COc1cccc(-c2ccc(C3[C@@H]4CN(C(=O)C5CC5)C[C@H]3N4)cc2)c1 (stereo partly specified)	PAX8 reporter 80! (no result: HIF-2a inh, KKLEB cytotox, CF NFkB inh)
CCC(C)NC(=O)c1nc2c(nnn2Cc2ccccc2Cl)c(=O)[nH]1 (stereo unspecified)	none
COc1cccc(S(=O)(=O)Nc2ccc3c(c2)[C@@H]2C[C@H](CC(=O)NCCc4ccccc4)O[C@@H](CO)[C@@H]2O3)c1	none (no result: HIF-2a inh, KKLEB cytotox, CF NFkB inh)
C[C@@H]1CN([C@H](C)CO)C(=O)c2c(c3ccccc3n2C)-c2ccccc2CO[C@H]1CN(C)S(=O)(=O)c1ccc(C(F)(F)F)cc1	PAX8 reporter 82.8 (no result: HIF-2a inh, KKLEB cytotox, CF NFkB inh)
COc1ccc2c3c([nH]c2c1)[C@@H](CO)N(C(=O)Nc1ccc(F)cc1)CC31CN(S(=O)(=O)c2ccc(C)cc2)C1	PAX8 reporter 68.1 (no result: HIF-2a inh, KKLEB cytotox, CF NFkB inh)
CNC[C@@H]1OCCCC[C@H](C)Oc2ccc(NC(=O)C3CCCCC3)cc2C(=O)N([C@@H](C)CO)C[C@@H]1C	none (no result: HIF-2a inh, KKLEB cytotox, CF NFkB inh)
COc1ccc(C(=O)NN(C)c2nc(-c3ccccc3)nnc2C(F)(F)F)cc1	none (no result: EWS-Fli inh, PAX8 reporter)
O=C(NCc1cccs1)c1nc2c(nnn2Cc2ccccc2Cl)c(=O)[nH]1	HIF-2a inh 76, KKLEB cytotox -76, CF NFkB inh 88 (no result: EWS-Fli inh, PAX8 reporter)
O=C(C1CCCC1)N1CC(=O)N2[C@H](C1)[C@@H](c1ccc(C#CCc3ccccc3)cc1)[C@@H]2CO	none (no result: HIF-2a inh, KKLEB cytotox, CF NFkB inh, PAX8 reporter)
C[C@@H]1CCCCO[C@H](CN(C)Cc2ccc(C(F)(F)F)cc2)[C@H](C)CN([C@@H](C)CO)C(=O)c2cc(NC(=O)Cc3ccccc3)ccc2O1	PAX8 reporter 65.1!
Cc1noc(C)c1S(=O)(=O)Nc1ccc2c(c1)C(=O)N([C@@H](C)CO)C[C@H](C)[C@@H](CN(C)C(=O)Nc1ccc(C(F)(F)F)cc1)OCCCC[C@@H](C)O2	PAX8 reporter 65 (no result: HIF-2a inh, KKLEB cytotox, CF NFkB inh)
C[C@@H]1CN([C@@H](C)CO)C(=O)c2cc(NC(=O)Nc3ccc(C(F)(F)F)cc3)ccc2O[C@@H](C)CCCCO[C@@H]1CN(C)C(=O)Nc1ccccc1	none (no result: HIF-2a inh, KKLEB cytotox, CF NFkB inh)
Cc1ccc2[nH]c(=O)c(CN(Cc3ccco3)S(=O)(=O)c3c(C)ccc4nsnc34)cc2c1	none (no result: PAX8 reporter)
Cc1ccc(-n2c(C)cc(C(=O)COC(=O)C3=NNC(=O)CC3)c2C)cc1	HIF-2a inh 50 (no result: EWS-Fli inh, PAX8 reporter)
O=S(=O)(Nc1cc(Sc2cccc3cccnc23)c(O)c2ccccc12)c1ccccc1	PAX8 reporter 105 (no result: HIF-2a inh, KKLEB cytotox, CF NFkB inh)
CCCC#Cc1ccc([C@@H]2[C@H](CO)N3C(=O)CN(C(=O)Cc4cccnc4)C[C@@H]23)cc1	none (no result: HIF-2a inh, KKLEB cytotox, CF NFkB inh)
Cc1ccc(/C=C2\S/C(=N/S(=O)(=O)c3cccs3)NC2=O)cc1	none
C[C@@H]1CN([C@@H](C)CO)C(=O)c2cccc(NC(=O)Nc3ccc(F)cc3)c2O[C@H]1CN(C)Cc1ccc(C(=O)Nc2ccccc2N)cc1	none (no result: HIF-2a inh, KKLEB cytotox, CF NFkB inh)
Cc1cc(C(=O)COC(=O)C2=COCCO2)c(C)n1-c1ccccc1	PAX8 reporter 75
CC1CCC(C(C)C)C(OC(=O)C[n+]2cccc(C(N)=O)c2)C1 (stereo unspecified)	none (no result: EWS-Fli inh, PAX8 reporter)
CCN1C(=O)CCN(C2CCCC2)c2nc(Nc3ccc(C(=O)NC4CCN(C)CC4)cc3OC)ncc21	EWS-Fli inh 62
CC(=O)N1Cc2cc(C(=O)NCC(F)(F)F)nc(-c3cccc(-c4cccnc4)c3)c2[C@H]1CCO	none (no result: KKLEB cytotox, CF NFkB inh)
C[C@@H]1CN([C@H](C)CO)C(=O)c2cc(-c3cccnc3)cnc2O[C@H]1CN(C)C(=O)Cc1cccnc1	none (no result: HIF-2a inh, KKLEB cytotox, CF NFkB inh, PAX8 reporter)
CCOC(=O)C(C(=O)OCC)c1cc(Br)c2noc3c2c1C(=O)c1ccccc1-3	CF NFkB inh 74.9 (no result: EWS-Fli inh, PAX8 reporter)
Cc1ccc(S(=O)(=O)N(C)C[C@H]2OCCCC[C@H](C)Oc3ccc(NS(=O)(=O)c4ccc(F)cc4)cc3C(=O)N([C@H](C)CO)C[C@@H]2C)cc1	PAX8 reporter 80 (no result: HIF-2a inh, KKLEB cytotox, CF NFkB inh)
COc1ccc2c3c([nH]c2c1)[C@H](CO)N(C(=O)c1ccc(F)cc1)CC31CN(C(=O)Nc2ccc(F)cc2)C1	none (no result: HIF-2a inh, KKLEB cytotox, CF NFkB inh, PAX8 reporter)
CCOc1ccc(N/C(N)=N/c2nc(CSc3nnc(C)s3)cc(=O)[nH]2)cc1	EWS-Fli inh 66.6
COc1ccc2c3c(n(C)c2c1)[C@@H](CO)N(C(=O)C1CC1)CC31CCN(Cc2cccc(F)c2)CC1	none (no result: HIF-2a inh, KKLEB cytotox, CF NFkB inh)
Cn1c(=O)c(Nc2ccc(O)cc2)c2c3c(cccc31)C(=O)c1ccccc1-2	PAX8 reporter 83
COc1cc2c(cc1OC)C(C)N(C(=O)c1cc(C)on1)CC2 (stereo unspecified)	EWS-Fli inh 53
C[C@H](CO)N1C[C@H](C)[C@H](CN(C)S(=O)(=O)c2ccc(F)cc2)OCc2ccccc2-c2c(n(C)c3ccccc23)C1=O	none (no result: HIF-2a inh, KKLEB cytotox, CF NFkB inh, PAX8 reporter)
O=C(CCCN1C(=O)/C(=C/c2ccccc2Cl)SC1=S)N1CCOCC1	HIF-2a inh 49 (no result: EWS-Fli inh)
Cc1noc(C)c1S(=O)(=O)Nc1ccc2c(c1)C(=O)N([C@@H](C)CO)C[C@H](C)[C@@H](CN(C)C(=O)Nc1ccc(C(F)(F)F)cc1)OCCCC[C@H](C)O2	PAX8 reporter 107 (no result: HIF-2a inh, KKLEB cytotox, CF NFkB inh)
Cc1ccc(OCC(=O)c2cc(C)n(-c3ccccc3)c2C)c([N+](=O)[O-])n1	HIF-2a inh 84 (no result: EWS-Fli inh)
CC(=O)N1Cc2cc(C(=O)NCC(F)(F)F)nc(-c3cccc(-c4cccnc4)c3)c2[C@@H]1CCO	EWS-Fli inh 59 (no result: KKLEB cytotox, CF NFkB inh)
